Nrf2 block: Nrf2 pathway inhibition; A549 ARE-Fluc reporter, luciferase luminescence, 18-24 h; Potency, µM (titrated, usually from 46 µM), hits mostly inhibitors; 360,000 tested, 2.1% active; AID 504444; note: nearly all actives have a fitted effect of over 60% in size
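A549 ARE_Fluc cells, 5000/well, 5% FBS OPTI-MEM; compounds in dose-response, 18-24 h at 37 °C/5% CO2; CellTiter-Fluor viability read (Ex 405/Em 525), then BugLite luciferase luminescence = Nrf2 activity.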
ATXN viability: reduces viability in counter-screen for ATXN expression inhibitors; Potency, µM (top dose mostly 56.7 µM), hits mostly cytotoxic; AID 651635; 400,000 tested, 0.49% active; S2 cells (HEK-293 line with an ATXN2-luciferase reporter) viability, CellTiter-Fluor protease fluorescence, 24 h; note: nearly all actives have a fitted effect of over 40% in size
HepG2 tox: counter-screen for TGF-b inhibitors: cytotoxicity in HepG2 cells; HepG2 CAGA-GFP viability, ATP luminescence, 18 h; Potency, µM (series often up to 46.1 µM), most hits filed as cytotoxic; 410,000 tested, 0.76% active
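CellTiter-Glo luminescence gave cytotoxicity after 18 hours at 37 degrees C. The cells were HepG2 CAGA-GFP in 1% FBS DMEM, stimulated with 500 pg/mL TGF-beta after compound addition. %Activity was normalised to no-cell wells (complete cell-killing) and DMSO (no toxicity), and curves were fitted and classified.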
A549 tox-1: A549 cytotoxicity, counter-screen for Nrf2 inhibitors | A549 ARE-Fluc cells, CellTiter-Fluor viability, 18-24 h | Potency, µM (top dose mostly 46 µM), actives largely listed as inhibitors | 390,000 tested, 0.16% active | AID 504648
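A549 ARE-Fluc cells in 5% FBS OPTI-MEM, 5000 cells/well, rested 2 h then exposed to compounds in concentration-response for 18-24 h at 37 °C. Viability by CellTiter-Fluor fluorescence (Ex 405/Em 525) after 30 min; luciferase luminescence (BugLite, 15 min, RT) read afterwards.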
TGFb SMAD3 inh: inhibitors of TGF-b signaling; HepG2 CAGA-GFP TGF-b/SMAD3 reporter, GFP fluorescence, 18 h; TGF-beta stimulated, 500 pg/mL final; Potency, µM (titrated, usually from 46.1 µM), most hits filed as inhibitors; 410,000 tested, 1.2% active; note: nearly all actives have a fitted effect of over 65% in size
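Using HEPG2 CAGA-GFP reporter cells at 1000 cells/well, we pinned test compounds, stimulated with recombinant TGF-beta (500 pg/mL final) and measured total well GFP after 18 h.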
ATXN2 expr inh: ATXN2 expression inhibition; Potency, µM (titrated, usually from 57 µM), actives largely listed as inhibitors; AID 1745845; HEK-293 ATXN2-luciferase reporter, luminescence, 24 h; 360,000 tested, 0.72% active; note: nearly all actives have a fitted effect of over 55% in size
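qHTS (up to 57 uM final) was run with 24 h compound exposure of reporter cells at 37 °C. Each well was multiplexed: SteadyGlo luminescence measured ATXN2-luciferase expression after a fluorogenic Gly-Phe-AFC viability readout (25 uM final).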
FLuc counter 3: counter-screen for Nrf2 inhibitors: firefly luciferase enzyme inhibition; Potency, µM (highest dose often 57.5 µM), usual class: inhibitors; 1,400 tested, 4% active; shares compounds with Nrf2 block; purified firefly luciferase, luminescence inhibition; note: nearly all actives have a fitted effect of over 65% in size
Target sequence (P08659 whole entry, looked up): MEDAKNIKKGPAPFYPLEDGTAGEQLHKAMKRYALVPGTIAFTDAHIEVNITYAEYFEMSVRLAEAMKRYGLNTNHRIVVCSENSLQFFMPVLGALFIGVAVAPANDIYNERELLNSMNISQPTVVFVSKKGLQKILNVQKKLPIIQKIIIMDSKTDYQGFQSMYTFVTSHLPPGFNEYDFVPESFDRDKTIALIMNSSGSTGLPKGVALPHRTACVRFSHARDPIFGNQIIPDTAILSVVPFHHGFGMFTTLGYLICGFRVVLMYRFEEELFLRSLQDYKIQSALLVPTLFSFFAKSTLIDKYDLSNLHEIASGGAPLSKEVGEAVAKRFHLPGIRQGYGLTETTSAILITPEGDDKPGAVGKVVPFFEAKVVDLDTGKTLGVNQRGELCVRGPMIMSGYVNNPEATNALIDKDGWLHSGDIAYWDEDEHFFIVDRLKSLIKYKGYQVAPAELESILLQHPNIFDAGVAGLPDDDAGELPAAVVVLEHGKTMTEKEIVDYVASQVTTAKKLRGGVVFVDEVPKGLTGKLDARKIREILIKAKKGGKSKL
A549 tox-2: toxic to A549 ARE-Fluc cells in Nrf2 counterscreen. shares compounds with Nrf2 block. A549 ARE-Fluc cells, cytotoxicity counterscreen. Potency, µM (top dose mostly 46.1 µM), usual class: inhibitors. 1,400 tested, 2% active. AID 720523;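 note: cells exposed to compounds for 18 to 24 hours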
ARE-Fluc inh: reduces Nrf2 ARE reporter signal in A549 cells | Potency, µM (top dose mostly 46.1 µM), usual class: inhibitors | 1,400 tested, 74% active | A549 ARE-firefly luciferase reporter, luminescence | shares compounds with Nrf2 block; note: nearly all actives have a fitted effect of over 65% in size
A number is an active result; 0 = inactive; ? = inconclusive; - = not tested or not shown; [ ] = another dose, or the depositor's remark. This is a sample that favours compounds with a hit; in the whole collection about 3.8% have one here. Calls come from the whole dose curve; as a rule, active = well fitted curve in the direction sought with a large enough effect; inconclusive = small, poorly fitted or top-dose-only effect, or another doubt; inactive = no such curve, though single readings can be large; an effect the other way counts as inactive or inconclusive.

SMILES	Nrf2 block	ATXN viability	HepG2 tox	A549 tox-1	TGFb SMAD3 inh	ATXN2 expr inh	FLuc counter 3	A549 tox-2	ARE-Fluc inh
CC1(C)CC(N2CCCC2)=CC(=[N+]2CCCC2)C1	2.06µM	0	0	0	?	0	0	0	5.17µM
O=C(NCCCn1ccnc1)c1ccc(N2CCCCCC2)c([N+](=O)[O-])c1	2.9µM	0	0	0	0	-	0	0	0
CN1c2ccccc2C(C)(C)C12C=Nc1c(ccc3ccccc13)O2 (centres undefined)	0	0	0	0	?	0	-	-	-
Cc1ccc(NC(=O)CSc2nn(-c3ccccc3)c(=S)s2)cc1S(=O)(=O)N(C)C	5.8µM	0	0	?	?	0	0	0	7.3µM
O=C(c1ccc(Cn2c(=O)[nH]c3ccsc3c2=O)cc1)N1CCN(c2ccccc2)CC1	?	0	0	0	0	-	-	-	-
Cc1ccc(-c2csc3nc(-c4ccncc4)[nH]c(=O)c23)cc1	?	0	0	0	0	0	0	0	1.84µM
COC(=O)c1cc2oc(C)cc2n1CC(=O)Nc1ccc(OC)c(OC)c1	0	0	0	0	0	0	-	-	-
COc1cc(OC)cc(C(=O)NNC(=O)c2ccccn2)c1	8.2µM	0	0	?	0	?	0	0	7.3µM
Cc1cc(C)cc(C(=O)NC(=S)Nc2ccc(-c3cc4ccccc4oc3=O)cc2)c1	3.7µM	?	0	0	0	6.3µM	0	0	?
Cc1ccc(SCc2nc(-c3ccc(C(=O)Nc4cc(C)ccc4C)cc3)oc2C)cc1	5.8µM	-	0	0	0	-	0	0	7.3µM
O=C(N/N=C\c1ccc(Cl)cc1)C1=NOC2COC3(CCN(c4ccc([N+](=O)[O-])cc4)CC3)OCC12 (centres undefined)	2.59µM	0	0	?	0	?	0	0	-
CN(C)c1ccc(/C=C/c2ccc3c4ccccc4ccc3[n+]2-c2ccccc2)cc1	3.66µM	-	0	10.3µM	?	1.06µM	?	7.31µM	2.91µM
CC1(C)CC(N2CCCC2)=CC(=[N+]2CCCCC2)C1	4.11µM	0	0	0	?	?	0	0	5.17µM
O=C(N/N=C/c1cccc([N+](=O)[O-])c1)c1cccc2cc[nH]c12	0	0	0	0	0	0	-	-	-
CN(Cc1ccc(Cl)c(Cl)c1)C(=O)c1cccc(S(=O)(=O)N2CCN(Cc3ccccc3)CC2)c1	9.2µM	0	0	0	?	0	0	0	?
N#CCc1ccc(NC(=O)c2ccc(CN3CCc4ccccc4C3)cc2)cc1	5.2µM	0	0	0	0	0	0	0	?
CCn1cc([N+](=O)[O-])c(=O)c2cc(F)c(N3CCOCC3)cc21	0	0	0	0	0	0	-	-	-
CN(C)c1ccc(/C=C/c2cc(/C=C/c3ccc(N(C)C)cc3)c3ccccc3n2)cc1	-	-	0	-	0	-	0.17µM	0	0.58µM
COc1ccc(C(=O)Nc2ccc(Cl)c(S(=O)(=O)N3CCOCC3)c2)cc1	9.2µM	?	0	0	0	?	21µM	0	-
Cc1ccc(N2C(=O)C3C4C=CC(CC4)C3C2=O)c([N+](=O)[O-])c1 (centres undefined)	?	0	0	0	0	0	-	-	-
Nc1ccc(-c2cc3ccccc3c(=O)o2)cc1	?	0	0	0	?	?	1.5µM	0	2.3µM
CCOC(=O)O[C@]1(C(=O)COC(=O)CC)CC[C@H]2[C@@H]3CCC4=CC(=O)C=C[C@]4(C)[C@H]3[C@@H](O)C[C@@]21C	0.058µM	0	0	0	0	0	0	0	0.058µM
C[n+]1ccccc1COc1ccc(C(C)(C)C)cc1	2.31µM	0	0	?	0	0	0	0	5.17µM
COc1ccc(COC(=O)c2[nH]c3c(c2C)C(=O)CC(c2ccc(OC)c(OC)c2)C3)cc1 (centres undefined)	6.5µM	-	0	0	0	-	0	0	6.5µM
Cc1ccccc1C(=O)N1CCN(c2ccc(NC(=O)c3ccc4c(c3)OCO4)cc2)CC1	9.2µM	0	0	0	0	-	0	0	7.31µM
SMILES	Nrf2 block	ATXN viability	HepG2 tox	A549 tox-1	TGFb SMAD3 inh	ATXN2 expr inh	FLuc counter 3	A549 tox-2	ARE-Fluc inh
COc1cccc(CNC(=O)CN2C(=O)N(c3cc(C)ccc3C)S(=O)(=O)c3ccccc32)c1OC	-	?	0	?	?	0	-	-	-
COc1ccccc1CNC(=O)CN1C(=O)N(C)C2(CCCCC2)C1=O	0	0	0	0	0	-	-	-	-
COc1ccc(CCNCC(=O)Nc2ccc(C)c(S(=O)(=O)N(C)C)c2)cc1	0	0	0	0	0	0	-	-	-
C=C(c1ccc2ccccc2n1)c1cccs1	-	-	0	-	0	-	0	0	?
COc1ccc(C)c(NC(=O)NCCc2cnc[nH]2)c1	0	0	0	0	0	0	-	-	-
Cn1nc(C(F)(F)F)c(CO)c1Sc1ccc(F)cc1	0	0	0	0	0	0	-	-	-
COc1cccc(CN(C)C(=O)c2cccc(S(=O)(=O)NCc3ccccc3)c2)c1OC	7.31µM	0	0	0	0	0	0	0	0
Cn1nnnc1SCCCNCc1ccccc1OCc1ccc(Cl)cc1	0	-	0	0	?	-	-	-	-
CN1/C(=C\C(=O)C[n+]2ccc(C(=O)c3ccccc3)cc2)C(C)(C)c2ccccc21	5.2µM	?	0	0	0	-	0	0	5.2µM
Cc1cc(NC(=O)c2cc(Cl)ccc2Cl)ccc1-c1cc2ccccc2oc1=O	?	0	0	0	0	0	0	0	0
Nc1nc(N)c2cc(Sc3ccc(Cl)cc3)ccc2n1	-	-	0	-	?	-	-	-	-
Nc1nc(-c2ccco2)nn1C(=O)c1ccc(Cl)cc1	7.3µM	0	0	0	?	0	0	0	4.1µM
COc1ccc(CNC(=O)C[C@H]2C[C@H](C(=O)N3CCCCC3)[C@@]3(C)c4[nH]c5cc(-c6ccco6)ccc5c4CCN3C2=O)cc1OC	0	?	0	0	?	?	-	-	-
